Compound activity as filed in PubChem BioAssay.
MCL1 BIM primary – disrupts human MCL1 binding to BIM-BH3 peptide | Q07820 | GST-MCL1 / FITC-Bim-BH3 fluorescence polarization | inhibition, % at 10.9 µM | hit rate 0.68% among 320,000 | AID 2057;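 active means inhibition above the mean inhibition of all tested compounds plus 3 SD, set per campaign, cut at about 40% in these data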;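 further: 0% = DMSO wells and 100% = unlabeled Bim-BH3 peptide control; higher means more loss of mP so more displacement of Bim peptide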
Target sequence (Q07820 whole entry, looked up): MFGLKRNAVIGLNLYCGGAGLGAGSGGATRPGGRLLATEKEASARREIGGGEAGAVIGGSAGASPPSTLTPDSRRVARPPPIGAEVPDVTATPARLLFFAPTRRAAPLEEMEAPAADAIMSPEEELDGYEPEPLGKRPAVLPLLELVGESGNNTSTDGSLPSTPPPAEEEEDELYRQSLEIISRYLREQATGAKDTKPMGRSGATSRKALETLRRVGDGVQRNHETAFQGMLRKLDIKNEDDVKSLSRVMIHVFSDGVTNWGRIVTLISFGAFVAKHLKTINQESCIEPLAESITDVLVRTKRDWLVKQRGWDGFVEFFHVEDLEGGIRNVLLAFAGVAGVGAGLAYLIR
Mcl1 Bid PPI – Mcl-1/Bid interaction inhibition; Q07820; TR-FRET Mcl-1/Bid-Dy647 peptide binding, 1536-well; inhibition, % at 21.7 µM; hit rate 0.97% among 220,000; AID 1021;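 active means compounds that cut the binding signal by more than half at the single screening dose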;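 further: His-tagged Mcl-1 with europium anti-His antibody binding Bid BH3 peptide; 0% = Mcl-1 plus peptide wells and 100% = peptide-only wells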
Bcl-xL primary – Bcl-xL (human) inhibition. Q07817. GST-Bcl-xL / FITC-Bim BH3 peptide fluorescence polarization. inhibition, % at 10.9 µM. hit rate 0.7% among 320,000. AID 2129;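 active means inhibition above the mean of all tested compounds plus 3 SD, cutoff set per campaign, cut at about 30% in these data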;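 further: 0% = DMSO wells and 100% = unlabeled Bim-BH3 peptide competitor; inhibitors lower millipolarization by displacing the labeled peptide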
Target sequence (Q07817 whole entry, looked up): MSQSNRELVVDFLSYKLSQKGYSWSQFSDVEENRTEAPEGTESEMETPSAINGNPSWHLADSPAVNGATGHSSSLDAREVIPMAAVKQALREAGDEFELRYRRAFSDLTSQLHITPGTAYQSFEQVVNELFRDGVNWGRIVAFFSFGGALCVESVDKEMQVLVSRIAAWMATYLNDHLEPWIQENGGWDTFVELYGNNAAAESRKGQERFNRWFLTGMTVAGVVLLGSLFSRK
GLD-1 TGE inh – GLD-1-TGE RNA interaction inhibition (C. elegans); Q17339; purified GLD-1 + fluorescein TGE RNA, fluorescence polarization; inhibition, % at 5.96 µM; hit rate 0.44% among 320,000; AID 2280;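 active means percent inhibition above a per-plate cutoff, the plate mean of test compounds plus 3 SD, cut at about 30% in these data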;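 further: 0% = DMSO wells with GLD-1 and probe and 100% = wells lacking GLD-1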
Mcl1 Noxa PPI – Mcl-1/Noxa interaction inhibition | Q07820 | TR-FRET Mcl-1/Noxa peptide binding, 2 h | inhibition, % at 21.7 µM | AID 1022 | hit rate 1.5% among 220,000;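 active means compounds that cut the protein-peptide binding signal by more than 50% relative to plate controls in a single-dose test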;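 further: His-tagged Mcl-1 with rhodamine Noxa BH3 peptide and terbium anti-His antibody; 0% = Mcl-1 plus Noxa peptide wells and 100% = peptide-only wells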
Mcl-1 Bim block – inhibitors of Bim-Mcl-1 interaction, human; Q07820; Bead-based flow cytometry, Bim peptide-Mcl-1 binding; inhibition, % at 10 µM; hit rate 0.1% among 190,000; AID 1009; in the data active means inhibition above about 40%;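 further: 0% = no compound tracer wells and 100% = peptide blocker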
Bcl-xL conf – Bcl-xL (human) inhibition, MCL1 counter-screen confirmation. shares compounds with MCL1 BIM primary. GST-Bcl-xL / FITC-Bim BH3 peptide FP binding. inhibition, % at 10.9 µM. hit rate 54% among 1,700;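 active means inhibition above a cutoff equal to the mean inhibition of all tested compounds plus 3 SD, cut at about 30% in these data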;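 further: 0% = DMSO wells and 100% = unlabeled Bim BH3 control peptide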
MCL1 inh confirm – MCL1-BIM-BH3 interaction inhibition, confirmation; shares compounds with MCL1 BIM primary; GST-MCL1 / FITC-Bim-BH3 fluorescence polarization; inhibition, % at 10.9 µM; hit rate 61% among 1,700; AID 2168;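 active means inhibition above the average of all tested compounds plus 3 SD, cut at about 40% in these data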;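 further: 0% = DMSO wells and 100% = unlabeled Bim-BH3 control peptide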
* hit, by the source's call. This is a sample that favours compounds with a hit; in the whole collection about 2.3% have one here.

Screening Cn1cccc1CNCC(O)c1ccccc1 (centres undefined) returned MCL1 BIM primary 7, Bcl-xL primary 7 and GLD-1 TGE inh 5.
For Cc1ccc(-c2nc(NCc3ccco3)c3ccccc3n2)cc1 the results were MCL1 BIM primary 6, Mcl1 Bid PPI -18, Bcl-xL primary 2, GLD-1 TGE inh 0, Mcl1 Noxa PPI 17 and Mcl-1 Bim block 0.
CCN1CCc2nc3sc(C(=O)Nc4cccnc4Cl)c(N)c3cc2C1 was read as MCL1 BIM primary 54*, Bcl-xL primary 46*, GLD-1 TGE inh 28, Bcl-xL conf 10 and MCL1 inh confirm -3.
CCCCN(CC(=O)NCc1ccc(Cl)cc1)S(=O)(=O)c1ccc2c(c1)OCCO2 was read as MCL1 BIM primary 2, Mcl1 Bid PPI -16, Bcl-xL primary 1, GLD-1 TGE inh 4, Mcl1 Noxa PPI 11 and Mcl-1 Bim block -2.
For CCOc1cccnc1Sc1ccccc1 the results were MCL1 BIM primary -4, Bcl-xL primary 0 and GLD-1 TGE inh 1.
O=C(Nc1nccs1)c1cc(-c2ccccc2)nc2ccccc12 was read as MCL1 BIM primary -4, Mcl1 Bid PPI 18, Bcl-xL primary -1, GLD-1 TGE inh 2, Mcl1 Noxa PPI 20 and Mcl-1 Bim block -9.
Oc1ccc(Nc2ncnc3c2oc2ccccc23)cc1 was read as MCL1 BIM primary 6, Bcl-xL primary 1 and GLD-1 TGE inh -4.
Screening O=C(NC1CCOc2ccccc21)c1ccc(Cl)nc1 (centres undefined) returned MCL1 BIM primary -3, Bcl-xL primary -1 and GLD-1 TGE inh -4.
`CCCC(=O)Nc1c2c(nn1-c1cccc(Cl)c1)CS(=O)(=O)C2` gave MCL1 BIM primary 1, Bcl-xL primary 3 and GLD-1 TGE inh 2.
Screening O=C(Nc1ccc(N2CCN(C(=O)c3ccccc3)CC2)cc1)c1ccc(Br)o1 returned MCL1 BIM primary -2, Mcl1 Bid PPI -38, Bcl-xL primary 1, GLD-1 TGE inh 1, Mcl1 Noxa PPI -3 and Mcl-1 Bim block 0.
Screening O=S(=O)(O)c1cc(O)c2c(O)c(N=Nc3cc(Cl)ccc3O)c(S(=O)(=O)O)cc2c1 returned MCL1 BIM primary 56*, Bcl-xL primary 29, GLD-1 TGE inh 3, Bcl-xL conf 36* and MCL1 inh confirm 57*.
Cc1cc(NS(=O)(=O)c2ccc(Nc3nc(-c4ccc(C)c(C)c4)cs3)cc2)no1 was read as MCL1 BIM primary -3, Mcl1 Bid PPI 9, Bcl-xL primary 1, GLD-1 TGE inh 6, Mcl1 Noxa PPI 39 and Mcl-1 Bim block -1.
Screening CCN(C(=O)c1ccco1)C1C2CC3CC(C2)CC1C3 (centres undefined) returned MCL1 BIM primary -1, Bcl-xL primary 0 and GLD-1 TGE inh 2.
Screening Cc1ccc(SCC(=O)NC(C)c2ccccc2)cc1 (centres undefined) returned MCL1 BIM primary -9, Bcl-xL primary 1 and GLD-1 TGE inh -5.
Screening NC(=O)CNCCC(c1ccccc1)c1ccccc1 returned MCL1 BIM primary 9, Bcl-xL primary 4 and GLD-1 TGE inh 7.
For Cc1ccc2[nH]c(=O)c(C(c3nnnn3CC3CCCO3)N3CCc4ccccc4C3)cc2c1 (centres undefined) the results were MCL1 BIM primary 25, Mcl1 Bid PPI -62, Bcl-xL primary 26, GLD-1 TGE inh 4, Mcl1 Noxa PPI 12 and Mcl-1 Bim block 3.
Cc1cccc(C(=O)N=c2c(C#N)cc3c(=O)n4cccc(C)c4nc3n2Cc2ccco2)c1 was read as MCL1 BIM primary 64*, Mcl1 Bid PPI 0, Bcl-xL primary 43*, GLD-1 TGE inh 21, Mcl1 Noxa PPI 86*, Mcl-1 Bim block 0, Bcl-xL conf 38* and MCL1 inh confirm 32.
`COc1ccc2noc3c2c1C(=O)c1ccccc1-3` gave MCL1 BIM primary 117*, Bcl-xL primary 116*, GLD-1 TGE inh 91*, Bcl-xL conf 110* and MCL1 inh confirm 121*.
Screening C/C(=N\NC(=O)c1cc(O)ccc1O)c1cccc(NC(=O)c2ccc(Cl)cc2)c1 returned MCL1 BIM primary 48*, Bcl-xL primary 27, GLD-1 TGE inh 13, Bcl-xL conf 28 and MCL1 inh confirm 47*.
Screening O=C1NN(c2ccccc2)C(=O)/C1=C\c1ccc2c(c1)OCO2 returned MCL1 BIM primary 6, Bcl-xL primary 9 and GLD-1 TGE inh 8.
For NC(=O)CSc1nc2ccc([N+](=O)[O-])cc2[nH]1 the results were MCL1 BIM primary -15, Mcl1 Bid PPI -26, Bcl-xL primary -12, GLD-1 TGE inh -3, Mcl1 Noxa PPI 15 and Mcl-1 Bim block 0.
NC(=S)N/N=C/c1ncc(C(F)(F)F)cc1Cl was read as MCL1 BIM primary 153*, Mcl1 Bid PPI -58, Bcl-xL primary 146*, GLD-1 TGE inh 101*, Mcl1 Noxa PPI -20, Bcl-xL conf 95* and MCL1 inh confirm 113*.
Screening O=C(NCc1ccco1)C1CCN(c2ccc(S(=O)(=O)N3CCOCC3)cc2[N+](=O)[O-])CC1 returned MCL1 BIM primary -3, Mcl1 Bid PPI -31, Bcl-xL primary -1, GLD-1 TGE inh 7, Mcl1 Noxa PPI -9 and Mcl-1 Bim block 0.
`Cn1c(=O)c2[nH]c(-c3ccccc3Cl)c(O)c2n(C)c1=O` gave MCL1 BIM primary 134*, Mcl1 Bid PPI -8, Bcl-xL primary 115*, GLD-1 TGE inh 152*, Mcl1 Noxa PPI 17, Mcl-1 Bim block -6, Bcl-xL conf 49* and MCL1 inh confirm 77*.
Screening Cc1ccc(S(=O)(=O)c2nc(Cc3ccccc3)oc2N2CCOCC2)cc1 returned MCL1 BIM primary 58*, Bcl-xL primary 15, GLD-1 TGE inh 3, Bcl-xL conf 14 and MCL1 inh confirm 79*.
Screening COc1ccccc1NC(=O)Cn1c(O)c(N=NC(=O)c2ccccc2O)c2ccccc21 returned MCL1 BIM primary 50*, Mcl1 Bid PPI 34, Bcl-xL primary 9, GLD-1 TGE inh -3, Mcl1 Noxa PPI 36, Mcl-1 Bim block 3, Bcl-xL conf 19 and MCL1 inh confirm 62*.
Screening N#CC1=C(N)C(C#N)(C#N)C(c2ccc[nH]2)C2CCCC=C12 (centres undefined) returned MCL1 BIM primary 72*, Mcl1 Bid PPI -23, Bcl-xL primary 67*, GLD-1 TGE inh 77*, Mcl1 Noxa PPI 9, Mcl-1 Bim block 0, Bcl-xL conf 39* and MCL1 inh confirm 27.
c1ccc(Nc2nc3ccccc3n3nnnc23)cc1 was read as MCL1 BIM primary 61*, Mcl1 Bid PPI -5, Bcl-xL primary 36*, GLD-1 TGE inh 5, Mcl1 Noxa PPI 1, Mcl-1 Bim block -2, Bcl-xL conf 34* and MCL1 inh confirm 33.
